# Only some compounds are listed: those with a hit (about 19% of all), similar ones and a draw of the others.
# DT40 TDP1 no CPT – qHTS for Inhibitors of human tyrosyl-DNA phosphodiesterase 1 (TDP1): qHTS in cells in absence of CPT. Potency, µM (series often up to 46.2 µM), inactives show top-dose activity change, negative = growth inhibition, usual class: inhibitors. DT40 Tdp1-/- hTDP1 cells, no CPT, ATP luminescence, 48 h. AID 686978, 2013. 15% of 420,000 active; further: nearly all actives have a fitted effect of over 55% in size
#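 Growth kinetics read by CellTiter-Glo luminescence after ≥48 hr at 37 °C. Cells: DT40 Tdp1-/- stably carrying human TDP1, 400 per well, compound exposure in the absence of CPT (DMSO vehicle).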
# Gal4-VP16 FLuc – VP16 counterscreen qHTS for inhibitors of ROR gamma transcriptional activity; Drosophila S2 Gal4-VP16 UAS-luciferase, luminescence, 20 h; 3.5% of 310,000 active; Potency, µM (series often up to 53.6 µM), inactives show at the highest dose activity, negative = inhibition, hits mostly inhibitors;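 further: Gal4-VP16 expression switched on by copper sulfate through the metallothionein promoter; nearly all actives have a fitted effect of over 50% in size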
# RORgamma inh – qHTS for inhibitors of ROR gamma transcriptional activity. Nuclear receptor ROR-gamma (Mus musculus), P51450. Drosophila S2 Gal4-RORgamma UAS-luciferase reporter, 20 h. Potency, µM (top dose mostly 53.6 µM), without a hit: top-dose activity change, negative = inhibition, most hits filed as inhibitors. 5.4% of 310,000 active. AID 2551, 2010; further: nearly all actives have a fitted effect of over 60% in size
# Target sequence (P51450 whole entry, looked up, the tested form may be a part): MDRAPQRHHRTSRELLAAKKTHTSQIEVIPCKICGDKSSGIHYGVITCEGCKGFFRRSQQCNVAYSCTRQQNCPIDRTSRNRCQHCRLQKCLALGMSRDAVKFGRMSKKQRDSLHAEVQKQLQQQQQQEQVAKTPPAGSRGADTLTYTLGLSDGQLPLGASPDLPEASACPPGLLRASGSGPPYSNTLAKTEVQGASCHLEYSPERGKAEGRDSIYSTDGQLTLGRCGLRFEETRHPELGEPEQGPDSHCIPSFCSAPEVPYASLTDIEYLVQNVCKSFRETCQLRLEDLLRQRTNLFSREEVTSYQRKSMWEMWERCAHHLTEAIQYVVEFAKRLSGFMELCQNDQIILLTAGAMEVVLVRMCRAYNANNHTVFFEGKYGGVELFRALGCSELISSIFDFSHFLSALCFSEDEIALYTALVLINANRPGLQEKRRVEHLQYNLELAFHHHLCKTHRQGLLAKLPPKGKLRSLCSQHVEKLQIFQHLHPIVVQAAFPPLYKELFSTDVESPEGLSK
#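 Read-out: Photinus luciferase luminescence; inhibitors lower reporter signal. Insect Schneider cells with Gal4-ROR gamma fusion under metallothionein promoter, UAS reporter; 700 uM final copper sulfate induction, 20 hr, ambient temperature.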
# TDP1 block – qHTS Assay for Inhibitors of Tyrosyl-DNA Phosphodiesterase (TDP1) | Tyrosyl-DNA phosphodiesterase 1 (Homo sapiens), Q9NUW8 | recombinant TDP1, AlphaScreen DNA substrate cleavage | Potency, µM (titrated, usually from 130 µM), for inactives: at the top dose activity change, negative = inhibition, usual class: inhibitors | 0.28% of 350,000 active | AID 485290, 2010; further: nearly all actives have a fitted effect of over 40% in size
#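 Here, a 5' biotin and 3' phosphotyrosine-FITC DNA oligonucleotide reports Tdp1 activity: intact substrate bridges AlphaScreen beads, while cleavage leaves a 3' phosphate and drops signal. All incubations at room temperature.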
# DT40 TDP1 CPT – qHTS for Inhibitors of human tyrosyl-DNA phosphodiesterase 1 (TDP1): qHTS in cells in presence of CPT | 12% of 420,000 active | chicken DT40 Tdp1-/-;hTDP1 cells + 20 nM CPT, ATP luminescence, 48 h | Potency, µM (series often up to 46.2 µM), without a hit: top-dose activity change, negative = growth inhibition, usual class: inhibitors | AID 686979, 2013; further: nearly all actives have a fitted effect of over 55% in size
#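 Chicken DT40 Tdp1-/- cells stably complemented with human TDP1 were seeded at 400 cells/well in medium containing 20 nM camptothecin, exposed to pin-transferred compounds, and grown at 37 °C for at least 48 hr. Viability was read as ATP luminescence.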
# * marks the source's active call; other numbers are inactive results; ? = inconclusive; . = no result given. The call rests on the fitted dose curve; in most records, active means well fitted curve in the direction sought with a large enough effect; inconclusive means small, poorly fitted or top-dose-only effect, or another doubt; inactive means no such curve, though single readings can be large; an effect the other way counts as inactive or inconclusive. On the % scale 0 is the no-effect control and ±100 the full control effect; potency means the concentration at half of the fitted maximal effect.
SMILES,DT40 TDP1 no CPT,Gal4-VP16 FLuc,RORgamma inh,TDP1 block,DT40 TDP1 CPT
Cc1nc([N+](=O)[O-])cn1CC(=O)c1ccccc1,-9%,-7%,2%,3%,-5%
CC(CCc1ccccc1)NC(=O)c1ccc2nc(N3CCOCC3)sc2c1 (stereo not given),?,-14%,35%,0%,?
Cc1ccccc1C(=O)N1CCN(c2ccc(NC(=O)c3ccc4c(c3)OCCO4)cc2)CC1,23µM*,-3%,?,6%,?
Cc1ccc(CN2CC(C(=O)NC3CCCC(C)C3C)CC2=O)cc1 (stereo not given),?,.,.,1%,18µM*
Fc1ccc(CNc2nc(-c3cccnc3)nc3ccccc23)cc1,18µM*,-2%,37%,9%,?
CCOc1ccc(CNC(=O)CCS(=O)(=O)Cc2cccc(Cl)c2)cc1OC,11%,-4%,15%,0%,1%
Cc1nc(C(=O)NC2CCCCC2)sc1C1(C)CC(c2cccc([N+](=O)[O-])c2)=NO1 (stereo not given),23µM*,-8%,?,6%,?
CC(C)c1nn2c(=O)cc(COC(=O)c3ccccc3NC(=O)c3cccc(Cl)c3)nc2s1,18µM*,.,.,-1%,16µM*
Cc1ccc(Cl)cc1N1CCN(CCCNC(=O)c2ccc3nc(N4CCCCC4)sc3c2)CC1,12µM*,.,.,5%,21µM*
COc1ccccc1N1CCN(C(=O)c2cc(-c3ccc(C)cc3)on2)CC1,?,-5%,-36%,1%,?
O=C(C1=C(O)C(=O)N(CCN2CCOCC2)C1c1ccc(Cl)cc1)c1cc2ccccc2o1 (stereo not given),-22%,-3%,-10%,6%,-1%
COc1ccccc1CCn1c(=O)cnc2cncnc21,5.8µM*,-7%,11%,.,4.6µM*
CN(CC(=O)Nc1ccccc1Br)C(=O)c1ccccc1OCc1ccc(Cl)cc1,18µM*,.,.,.,?
COc1ccc(C2c3ccc(O)cc3Oc3ncn4nc(-c5ccccn5)nc4c32)cc1OC (stereo not given),18µM*,-11%,4%,.,23µM*
O=C(O)c1cc(CN2CCOCC2)oc1-c1ccccc1,-2%,2%,4%,-2%,-5%
CCCC(=O)NC(=S)Nc1ccccc1C(=O)OC,?,?,16µM*,-5%,-3%
Cc1cn([C@H]2C[C@H](O)[C@@H](CNCc3ccccc3)O2)c(=O)[nH]c1=O,-10%,.,.,.,-25%
CCN(CCNC(=O)C1CCN(S(=O)(=O)CC)CC1)c1ccccc1,0%,-3%,10%,1%,6%
COc1ccc(NC(=O)CN(C)C(=O)C(C)Sc2ccccc2)cc1 (stereo not given),-28%,?,-1%,4%,11%
S=c1nc[nH]c2c1[nH]c1ccc(Cl)cc12,0%,-10%,-39%,.,-6%
Cc1nc(SCC(=O)Nc2ccc3c(c2)OCO3)c(C#N)c2c1CCCC2,18µM*,-3%,0%,0%,21µM*
CCOC(=O)c1[nH]cnc1C(=O)NCc1ccccc1,0%,-5%,-17%,1%,-6%
COc1cc2nc(NC3CCN(Cc4ccccc4)CC3)nc(N3CCCN(C)CC3)c2cc1OC,5µM*,.,.,.,5µM*
CC(C)N=C1NN=C(c2ccc(F)cc2)CS1,23µM*,?,7.1µM*,7%,18µM*
CCc1cc(=O)oc2cc(C)cc(OCC(=O)NCCCn3ccnc3)c12,-2%,-7%,-4%,5%,-11%
SMILES,DT40 TDP1 no CPT,Gal4-VP16 FLuc,RORgamma inh,TDP1 block,DT40 TDP1 CPT
CC(=O)Nc1cccc(NC(=O)c2cc(-c3cccnc3)nc3ccc(Cl)cc23)c1,?,-12%,11%,0%,?
O=C(CCl)Nc1ncc(S(=O)(=O)c2ccc([N+](=O)[O-])cc2)s1,16µM*,.,.,4%,29µM*
CCOc1ccccc1N(C)C(=O)c1ccc2c(=O)n3c(nc2c1)CCCCC3,-25%,-6%,-4%,2%,?
O=C(COC(=O)CCC1CCCC1)Nc1ccccc1Br,-7%,.,.,79µM*,-24%
O=C(Nc1ccc2c(c1)OCO2)N1CCN(c2cccc(C(F)(F)F)c2)CC1,21µM*,-13%,16%,2%,9.2µM*
Cc1ccc(-n2c(N)c(S(=O)(=O)c3ccccc3)c3nc4ccccc4nc32)cc1,?,8%,14%,1%,?
CC(C)OCC(O)CN (stereo not given),-11%,-8%,-18%,2%,-6%
C[C@@H]1CN([C@@H](C)CO)C(=O)c2cc(N(C)C)ccc2O[C@@H]1CN(C)S(C)(=O)=O,5%,.,.,0%,3%
CC(=O)OCC1=C(C(=O)O)N2C(=O)C(NC(=O)CSc3ccncc3)[C@@H]2SC1 (stereo not given in full),-6%,-3%,8%,14µM*,-2%
O=C(O)CNC(=O)CC1S/C(=N/N=C2/NC(=O)CS2)NC1=O (stereo not given),-1%,-11%,-17%,40µM*,6%
CC(=O)Oc1ccc(/C=C(\NC(=O)c2ccco2)C(=O)Nc2ccc(C(C)=O)cc2)cc1,-9%,12%,1%,.,-1%
CC(=O)N1CCN(C(=O)CCC(=O)O)CC1,-5%,-1%,28%,1%,5%
O=S(=O)(Nc1nc2ccccc2s1)c1ccc(Cl)s1,-27%,7%,-18%,3%,-23%
C=CCOc1ccccc1CNc1ccc2c(c1)OCCO2,12µM*,?,4.5µM*,5%,15µM*
COc1ccc(N2CCN(C(=O)c3ccc(NS(=O)(=O)c4cccc(F)c4)cc3)CC2)cc1,?,4%,34%,11%,?

# Screening data (PubChem BioAssay)
